AmpC det inh: Promiscuous and Specific Inhibitors of AmpC Beta-Lactamase (assay with detergent). actives 0.09% (n = 71,000). purified AmpC, nitrocefin hydrolysis with detergent. Potency, µM (doses to about 28.7 µM), for inactives: top-dose activity change, negative = inhibition. P00811. AID 584, 2007; active = well fitted curve in the direction sought with a large enough effect; inconclusive = small, poorly fitted or top-dose-only effect; also: % is scaled to controls: 0 for no effect and ±100 for the full control effect
Target sequence (P00811 whole entry, looked up): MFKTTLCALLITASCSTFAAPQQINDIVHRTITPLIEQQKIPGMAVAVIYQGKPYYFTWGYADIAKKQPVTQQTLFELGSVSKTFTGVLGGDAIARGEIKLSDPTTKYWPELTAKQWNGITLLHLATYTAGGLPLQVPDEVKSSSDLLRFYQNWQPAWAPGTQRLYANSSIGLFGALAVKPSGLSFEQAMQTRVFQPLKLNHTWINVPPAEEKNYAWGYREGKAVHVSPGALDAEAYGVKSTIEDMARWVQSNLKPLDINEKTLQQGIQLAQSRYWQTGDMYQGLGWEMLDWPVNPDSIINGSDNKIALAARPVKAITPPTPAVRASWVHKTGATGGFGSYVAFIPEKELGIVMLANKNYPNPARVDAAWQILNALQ
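E. coli AmpC (5.3 nM) in 20 mM phosphate pH 7.0 with 0.01% Triton X-100, preincubated 15 min RT with compound; nitrocefin (2 uL of 800 uM stock) hydrolysis followed by 480 nm absorbance every 20 s over 4 min.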
Prx2 Sm inh: Schistosoma Mansoni Peroxiredoxins (Prx2); Schistosoma mansoni peroxiredoxin 2 (Prx2); S. mansoni Prx2 activity coupled to TGR/GSH (TGR is thioredoxin glutathione reductase), NADPH fluorescence loss, qHTS; Potency, µM; actives 0.07% (n = 65,000); AID 448, 2006
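Activity is read as the drop in NADPH fluorescence (365/450 nm), recorded every 30 sec for 8 min after H2O2 addition. Prx2 is coupled to TGR-driven NADPH oxidation through glutathione, in phosphate buffer pH 7.4.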
LT uptake inh: qHTS Assay for Anthrax Lethal Toxin Internalization; actives 0.67% (n = 70,000); Cells, anthrax lethal toxin internalization, FRET ratio (460/530); Potency, µM (highest dose often 40 µM), inactives show top-dose activity change, negative = inhibition, most hits filed as inhibitors; also: % is scaled to controls: 0 for no effect and ±100 for the full control effect; nearly all actives have a fitted effect of over 50% in size
AmpC nodet inh: Promiscuous and Specific Inhibitors of AmpC Beta-Lactamase (assay without detergent); P00811; AmpC nitrocefin hydrolysis, absorbance 480 nm, no detergent; Potency, µM (highest dose often 28.7 µM), without a hit: at the top dose activity change, negative = inhibition; actives 1.8% (n = 71,000); AID 585, 2007; also: % of control where 0% means no effect
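AmpC, 20 mM phosphate pH 7.0; 15 min cpd preinc, RT; start with nitrocefin (800 uM stock); A480 kinetic read, 20 s intervals, 4 min. No-enzyme wells = negative control.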
The depositor's hits bear a star; ? = inconclusive; . = no result shown; [ ] = another dose, or the depositor's remark. Rows were chosen to be rich in hits. Some 2.4% of all compounds tested hit in one or more screens of this group. Unless noted, calls follow the shape of the full dose curve. Potency is read from the fitted curve at half-maximal effect.

SMILES	AmpC det inh	Prx2 Sm inh	LT uptake inh	AmpC nodet inh
COc1ccc(CNC(=O)c2cc(-c3cccc(OC)c3)on2)cc1	2%	>57	?	-9%
O=c1oc2ccccc2n1CCc1ccccc1	-2%	>57	-4%	-11%
CCC(C)N(CCNC(=O)CC1Oc2ccc(C)cc2NC1=O)C1CCCCC1 (configuration not stated)	8%	>57	?	7%
O=C(O)C[C@@H](C(=O)O)c1ccccc1[N+](=O)[O-]	-6%[5.75 µM]	>57	?	6%[5.75 µM]
Oc1cccc(Nc2nc(NCC3CCCO3)c3ccccc3n2)c1 (configuration not stated)	-1%	>57	-22%	10µM*
O=c1[nH]cnc2scc(-c3cccs3)c12	-3%	>57	.	-10%
CC(C)CNC(=O)c1noc2c1CCCC2	4%	>57	-8%	4µM*[single pt active]
COc1ccccc1-n1c(SC)nc(O)cc1=O	11%	>57	-12%	2.5µM*[single pt active]
O=C(Nc1ccc2c(c1)OCO2)C1COc2ccccc2O1 (configuration not stated)	-2%	.	-13%	-10%
CC(=O)O[C@@H]1C[C@]2(C)[C@H](C[C@@H](O)[C@H]3[C@@]4(C)CC[C@@H](O)[C@@H](C)[C@@H]4CC[C@@]32C)/C1=C(\CCC=C(C)C)C(=O)O	-6%	>57	0%	11%
C=CCN1CCc2c(cc(O)c(O)c2Br)[C@H](c2ccccc2)C1	-1%	>57	10%	-5%
CN(C)CCCn1cc(C2=C(c3c[nH]c4ccccc34)C(=O)NC2=O)c2ccccc21	-3%	>57	0.4µM*	36%
Nc1nc(-c2ccco2)nn1C(=O)CCc1ccccc1	-7%	>57	9%	26%
COc1ccccc1CNC(=O)C1CCC(CNc2c(N3CCOCC3)c(=O)c2=O)CC1 (configuration not stated)	12%	>57	?	28%
CC1CC(C)CN(S(=O)(=O)c2ccc(NC(=O)C3COc4ccccc4O3)cc2)C1 (configuration not stated)	7%	>57	?	16µM*[single pt active]
c1ccc2sc(C3(N4CCCCC4)CCCCC3)cc2c1	-3%	>57	25µM*	27%
CCOC(=O)N1CCC(NC(=O)C2CCCN(S(C)(=O)=O)C2)CC1 (configuration not stated)	-4%	>57	?	-6%
O=C(CCCN1CCC2(CC1)C(=O)N(Cc1cccc(F)c1)CN2c1ccccc1)c1ccc(F)cc1	-9%	>57	?	20µM*[single pt active]
COc1cc(C2CC(=O)N3CN(Cc4ccco4)CSC3=C2C#N)ccc1OCc1ccccc1 (configuration not stated)	9%	>57	?	4µM*[single pt active]
O=C(O)C[C@H]1NCc2cc3ccccc3nc21	1%[5.75 µM]	>57	6%[8 µM]	-4%[5.75 µM]
COc1ccc(C2CC(c3c(Cl)cccc3Cl)n3nc(N)nc3N2)cc1 (configuration not stated)	7%	>57	?	4µM*[single pt active]
CN(C)c1ccc(NC(=O)c2ccc(COc3cccc(Cl)c3)o2)cc1	9%	>57	10µM*	16%
Cc1cc(C(=O)CSc2nnc(-c3cccc(F)c3)n2N)c(C)n1Cc1ccc2c(c1)OCO2	9%	>57	-14%	16µM*[single pt active]
O=C(NC1CCCc2ccccc21)C1CCN(c2c(N3CCCC3)c(=O)c2=O)CC1 (configuration not stated)	11%	>57	-5%	4µM*[single pt active]
O=c1c(-c2ccccc2)coc2c(CN3CCCC3)c(O)ccc12	-4%	>57	14%	-8%
SMILES	AmpC det inh	Prx2 Sm inh	LT uptake inh	AmpC nodet inh
Cc1oc(-c2ccccc2F)nc1CS(=O)CC(=O)NCc1cccs1 (configuration not stated)	10%	>57	0%	4µM*[single pt active]
CN[C@H]1CC[C@@H](c2ccc(Cl)c(Cl)c2)c2ccccc21	.	.	10µM*	.
CC(=O)O[C@@H]1CC[C@]2(C)[C@H]3CC[C@]4(C)[C@H](C[C@H]5CCCC[C@@]54C(C)=O)[C@@H]3CC(=O)[C@@]2(O)C1	-2%	>57	?	23%
CC(C)(C)c1cc(Br)ccc1OCC(=O)Nc1ncn[nH]1	4%	.	7.9µM*	-3%
COc1cc(C(=O)O[C@@H]2CC(C)=CC[C@@]3(C)CC[C@](O)(C(C)C)[C@H]23)ccc1O	-3%	>57	?	-15%
COc1ccc2c(c1)c(CC(=O)O)c(C)n2C(=O)c1ccc(Cl)cc1	3%	>57	?	-1%
O=S(=O)(O)c1cc(O)c2c(N=Cc3ccccc3O)cc(S(=O)(=O)O)cc2c1	-4%[5.75 µM]	>57	1%[8 µM]	1%[5.75 µM]
CN(CC(=O)Nc1ccc(Cl)cc1)S(=O)(=O)c1cccc2cccnc12	9%	>57	7.9µM*	-13%
O=C(c1csnn1)N1CCC2(CC1)CN(c1cccc(-c3ccccc3)c1)C2	-2%	>57	-15%	127%
CO[C@H]1COC(=O)C/C=C\[C@@H](C)COC(=O)[C@@H](C)NC(=O)C/C=C\[C@@H]1C	.	.	1%[8 µM]	.
COc1ccc(OCc2nnc3n2N=C(c2ccc(OC)cc2)CS3)cc1	14%	>57	-1%	4µM*[single pt active]
CCOC(=O)CN1C(=O)C(O)=C(C(C)=O)C1c1ccccc1 (configuration not stated)	-2%	>57	.	1%
CC(=O)[O-].CC(=O)[O-].O.O.[Cd+2]	14%	.	24%	-8%
CC1C(c2ccccc2)N(C)CCC12NC(=O)NC2=O (configuration not stated)	-3%	>57	6%	7%
COc1ccccc1CNC(=O)c1cc2sccc2n1C	-1%	>57	?	16%
CCC1OCCC=CC1C (configuration not stated)	.	.	-9%[8 µM]	.
COC(=O)NC(c1ccco1)[C@]1(C(C)=O)CCCC1=O (some centres not stated)	.	.	-19%[8 µM]	.
NS(=O)(=O)c1ccc(CCNC(=O)C2CCCN(S(=O)(=O)c3cccnc3)C2)cc1 (configuration not stated)	13%	>57	-10%	4µM*[single pt active]
CC(C)(C)c1ccccc1OCC(=O)Nc1ncn[nH]1	11%	>57	?	-2%
O=C(CN1CCN(c2ccccc2)CC1)Nc1nnc(-c2ccccc2)s1	-2%	>57	-1%	-8%
CC(=O)N1CSCC1C(=O)N1CCN(c2ccc(N3CCOCC3)nn2)CC1 (configuration not stated)	12%	.	4%	2µM*[single pt active]
Nc1nc2n(n1)C(c1ccccc1)CC(c1ccc(F)cc1)N2 (configuration not stated)	14%	>57	-1%	4µM*[single pt active]
